# Laboratory results from PubChem BioAssay (NCI).
# About 79,000 compounds went through this panel and 15% of them were active in at least one assay; those are over-represented in the sample as a whole. Values without a mark were called inactive. Calls of active or inactive are those of the source. Rule as the data show it: active = growth inhibition above about 70%; inactive = the rest.
# How the values were obtained:
# [1] = NCI Yeast Anticancer Drug Screen. Data for the rad50 strain (AID 155);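 also: 0% = growth of vehicle-only cultures of the same strain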; details: S. cerevisiae rad50 strain growth inhibition; at 50.0 µM; hits give high values
# Procedure, shortened: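 Cells are treated with compound, grown, and their growth is then scored against vehicle-only cultures of the same repair-deficient yeast strain.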
# [2] = NCI Yeast Anticancer Drug Screen. Data for the mec2-1 strain (AID 157); details: S. cerevisiae mec2-1 strain, at 50.0 µM, hits give high values
# Procedure, shortened: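 Vehicle-treated cultures served as reference for growth inhibition of compound-exposed mec2-1 yeast.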
# [3] = NCI Yeast Anticancer Drug Screen. Data for the sgs1 mgt1 strain (AID 161);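 also: 0% = growth of cultures given vehicle only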; details: S. cerevisiae sgs1 mgt1 strain, at 50.0 µM, hits give high values
# Procedure, shortened: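 Genetically altered yeast, compound exposure, growth inhibition relative to vehicle.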
# [4] = NCI Yeast Anticancer Drug Screen. Data for the cln2 rad14 strain (AID 165);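 also: 0% = growth equal to vehicle treated cultures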; details: S. cerevisiae cln2 rad14 strain, at 50.0 µM, hits give high values
# Procedure, shortened: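 Each compound was tested on cln2 rad14 yeast. Inhibition of growth was calculated against vehicle-exposed controls.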
# [5] = NCI Yeast Anticancer Drug Screen. Data for the bub3 strain (AID 167); details: S. cerevisiae bub3 mutant strain, at 50.0 µM, hits give high values
# Procedure, shortened: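 Part of a panel of yeast mutants defective in DNA damage repair or cell cycle regulation. Each strain is grown with compound, and inhibition is calculated relative to solvent-treated cultures.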
# [6] = NCI Yeast Anticancer Drug Screen. Data for the mlh1 rad18 strain (AID 175); details: S. cerevisiae mlh1 rad18 strain growth inhibition; at 50.0 µM; hits give high values
# Procedure, shortened: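 Vehicle-treated cultures served as the reference for growth inhibition in a yeast strain carrying DNA damage repair alterations exposed to each compound.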
Structure (SMILES),growth inhibition [1],growth inhibition [2],growth inhibition [3],growth inhibition [4],growth inhibition [5],growth inhibition [6]
CC1CCC(CCBr)CC1 (stereo unspecified),5.8%,-9.9%,5.15%,-3.15%,0.9%,2.25%
CN(C)C(=S)/N=c1\ssc(=S)n1C1CCCCC1,-22.1%,2.55%,6.45%,-49.6%,25.7%,-11.5%
COc1ccccc1-c1cc(=O)c2cc(C)c(C)c(C(=O)O)c2o1,7.05%,3.95%,18.6%,29.7%,7.35%,11.8%
CCC(=O)Oc1ccc(CCC(C)=O)cc1,-0.55%,-6.35%,-14.2%,-38.9%,-10.6%,30.5%
CC(C)CCCC(C)C1CCC2C3C(=O)C=C4C=CCCC4(C)C3CCC12C (stereo unspecified),5.95%,11.2%,34.1%,9.55%,5.9%,10.5%
CC(C)(C)C1=NNC(c2ccccc2)C1 (stereo unspecified),5.25%,-3.75%,-14.7%,5.5%,-1.25%,12.6%
CSc1ncnc2nn(C3OC(CO)C(O)C3O)cc12 (stereo unspecified),8.1%,5.85%,6.25%,8.4%,-9.6%,-5.4%
O=C1/C(=C/c2cccs2)CCc2ccccc21,20.6%,-12.4%,6.05%,-16.1%,9.7%,31.9%
CCOc1ccc(NC(=O)C(Br)C(Br)C(=O)O)cc1 (stereo unspecified),85.7% (active),98.5% (active),96.8% (active),95.4% (active),98.5% (active),94.6% (active)
Cc1c2cccc(Br)c2c[n+]2ccccc12,20.9%,18.4%,39%,-21.4%,1.3%,31.1%
Cc1nc2ccc(Br)cc2c(=O)n1-c1ccc(N=Cc2ccccc2Cl)cc1,49.8%,16.5%,26.6%,19.6%,2.6%,34.8%
Cc1cc(=O)[nH]c(NN2C(Cl)C(=O)C2c2cccc(Cl)c2)n1 (stereo unspecified),-5.85%,-34.1%,-9.4%,2.6%,-10.5%,-33%
Cc1cc(S(=O)(=O)Nc2n[nH]c(Nc3ccccc3)n2)c(SSc2cc(Cl)c(C)cc2S(=O)(=O)Nc2n[nH]c(Nc3ccccc3)n2)cc1Cl,12.2%,37.8%,4.95%,11.9%,12%,18.2%
CCOC(=O)N(c1ccccc1)c1ccccc1,-11.3%,-18.8%,18.7%,5.65%,5%,15.2%
CCOC(=O)C(=O)C(Cc1ccccc1)C(=O)OCC (stereo unspecified),0.2%,-3.95%,9.75%,-46.5%,11.7%,-7.2%
CCOc1ccc(NC(=O)c2c(N/N=C/c3ccc(OC)cc3)nc(=O)[nH]c2C)cc1,-14.2%,-31.5%,-21.6%,-8.7%,-15.6%,-28.7%
OCCCNCc1ccccc1,-36.8%,-23.4%,-20.1%,-32.4%,-32.9%,-21.1%
CC[CH2][Sn]([CH2]CC)([O]C(=O)c1cccnc1SC)[O][Sn]([CH2]CC)([CH2]CC)[O]C(=O)c1cccnc1SC,88.5% (active),90% (active),90.8% (active),88.9% (active),89.1% (active),82.1% (active)
CC(Cl)S(N)(=O)=O (stereo unspecified),-11.7%,-11.7%,-19.2%,-6.45%,7.45%,2.15%
CCOC(=O)c1c(C)c2c(n1C)CCC(CCC(C)=O)C2=O (stereo unspecified),5.6%,5.5%,-0.4%,14.3%,6.7%,3.15%
O=C(O)c1ccc(CC2CCCC2)cc1,30.8%,25.9%,21.4%,-8.2%,-2.35%,8.85%

Structure (SMILES),growth inhibition [1],growth inhibition [2],growth inhibition [3],growth inhibition [4],growth inhibition [5],growth inhibition [6]
CC1NC(=O)OC1C(C)(C)C (stereo unspecified),6.95%,-2.8%,-0.75%,-19.1%,-5.4%,-4.55%
CCCCCCC1OCC(CC)(CC)CO1,11.8%,-12.4%,-18.9%,-26.5%,-15.6%,26.4%
N#CC(=O)Nc1ccc(Cl)c(Cl)c1,-18.6%,-11.2%,-14.6%,-76.6%,-2.15%,0.4%
C=C(C)C1CC=C(/C=N/O)CC1 (stereo unspecified),-4.6%,4%,5.65%,-13.7%,8.1%,2.8%
O=C(Nc1cccc2ccccc12)c1ccc(Cl)c(Cl)c1,38.6%,53.4%,52.8%,43.8%,63.5%,72.3% (active)
COC1CC(NC(=O)C(F)(F)F)C(O)C(CNC(=O)C(F)(F)F)O1 (stereo unspecified),-32.5%,17.2%,-3.55%,-14%,16.1%,19.4%
COc1cc2c(cc1OC)C(C#N)(C(c1ccccc1)c1ccccc1)N(C(=O)c1ccccc1)C=C2 (stereo unspecified),16.9%,3.45%,1.35%,-1.15%,-0.7%,30.9%
Cc1cccc(C(=O)O)c1[N+](=O)[O-],10.4%,1.05%,-8.25%,-8.35%,-14%,7.1%
CCCCN(CCCC)C(=O)C(=O)C(C)C(=O)CC (stereo unspecified),-3.6%,-2.75%,14.7%,-1.05%,12.3%,25.7%
O=C1NC2OCC(O)C(O1)C2O (stereo unspecified),3.85%,1%,-13.3%,7.75%,-2.25%,16.3%
N#CCCNC=O,-7.15%,0.4%,-8.7%,-7%,6.3%,-4.95%
Cn1c(=O)c2c(nc3n(C)c(=O)c4ccccc4n23)n(C)c1=O,64.7%,32.8%,-8.15%,7.3%,5.45%,45.6%
CC(=O)N(C)c1ccccc1O,6.6%,-10.1%,-14.6%,-33.2%,10.2%,-19.9%
Cc1ccc(S(=O)(=O)N/N=C/C(C)C)cc1,14.2%,-15.6%,4.75%,17.8%,-14.8%,24.2%
CC(=O)c1ccc(OCc2ccccc2)cc1OCc1ccccc1,7%,4.5%,-9.8%,11.7%,4.8%,-18.6%
CC1(C)C(C#N)C1C1=C(N2CCOCC2)[C@]2(C)C(OC(=O)c3ccccc3)CC[C@@H]2C1 (stereo partly specified),-8.6%,-17.2%,-8.7%,7.7%,12.4%,4.15%
C[N+](C)(CCNc1ccc(NCC[N+](C)(C)Cc2ccc([N+](=O)[O-])cc2)c2c1C(=O)c1c(O)ccc(O)c1C2=O)Cc1ccc([N+](=O)[O-])cc1,72.2% (active),84.6% (active),77.9% (active),78.1% (active),76.7% (active),76.8% (active)
O=C(Nc1ccc(CCc2ccc(NC(=O)C34CC5CC(CC(C5)C3)C4)cc2)cc1)C12CC3CC(CC(C3)C1)C2,-9.65%,-6.55%,13.8%,-0.45%,-0.25%,2.55%
Nc1c(N=Nc2ccc(S(=O)(=O)Nc3cnccn3)cc2)cc(S(=O)(=O)O)c2ccccc12,10.6%,-2.45%,8.3%,5.9%,9.8%,26.6%
CC(=O)Nc1ccc(SC#N)c2c(NC(C)=O)cccc12,44.6%,27.5%,56.5%,27.6%,30.4%,47.7%
